# In PubChem BioAssay:
# Activity calls are given as the source filed them.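 How the source made its calls, unless noted: active means inhibition of the reporter signal at or above 50%; inactive means inhibition below 50%.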 Where a SMILES comes first, the peptide text is derived from it.
# Experiments:
# [1] = inhibitors of TNFa-induced NFkB p65 translocation, primary screen, imaging, HUVEC, MLSMR starter and 10KST1 sets (AID 438;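 active means inhibition above 20% together with a positive visual image hit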;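 further: compound added about 3h40 before a 20 min TNFalpha stimulation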;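 on inhibition: signal is the nuclear over cytoplasmic p65 intensity ratio per well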); conditions: HUVEC TNFa-induced p65 nuclear translocation; cell count: measured here: nuclei count (cytotoxicity indicator), at 2.08 µM; inhibition: at 2 µM, stronger effect = higher value, 0% TNFa-plus-vehicle, 100% no-TNFa wells
# [2] = inhibitors of mutant huntingtin aggregation, primary screen, imaging, exon1htt(103Q)mCFP cells, high-content imaging (AID 483;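 active means visual image review flags a hit and inhibition of aggregation exceeds 20%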;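 further: compound exposure lasted 3 days before fixation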;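 on nuclei count: percent of the per-plate median nuclei count of sample wells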); conditions: exon1htt(103Q)mCFP cell line, aggregate imaging, at 2 µM; inhibition of aggregation: stronger effect = higher value; nuclei count: measured here: cell count, toxicity
# [3] = inhibitors of E-selectin induction by TNFa, primary screen, imaging, HUVEC, immunofluorescence, MLSMR starter and 10KST1 sets (AID 487;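 active means visually confirmed hit in the image check and inhibition above 20%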;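 on inhibition: signal is fraction of cell area covered by stained E-selectin grains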;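 on nuclei count: 100% = median nuclei count of all wells on the same plate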); conditions: HUVEC TNFalpha-induced E-selectin immunofluorescence imaging, at 2 µM; inhibition: stronger effect = higher value; nuclei count: measured here: cell number, toxicity
# [4] = target: Voltage-gated potassium channel subunit beta-2 (Rattus norvegicus) (UniProt P62483); assay: KvBeta enzyme negative modulators, primary screen, biochemical, NADPH fluorescence (AID 622;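 active means fluorescence slope higher than the sample average by over 3 SD, cut at about -0.22 in these data, passing the limit was not always enough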;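 further: slope of raw intensity against log time taken from 70 to 1610 s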); conditions: recombinant KvBeta, 4-cyanobenzaldehyde reduction, at 10 µM, stronger effect = higher value
# [5] = target: Voltage-gated potassium channel subunit beta-2 (Rattus norvegicus) (UniProt P62483); assay: KvBeta positive modulators, primary screen, biochemical, NADPH fluorescence (AID 623;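 active means NADPH fluorescence slope more negative than the mean of all samples by about 3 SD, 99.7% confidence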;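 further: fluorescence intensity change per second fitted from 20 to 320 s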); conditions: Recombinant KvBeta, NADPH fluorescence decrease slope, 10 min; at 10 µM; stronger effect = lower value
# [6] = target: Alpha-2C adrenergic receptor (Homo sapiens) (UniProt P18825); assay: modulators of alpha2C/GIRK thallium flux, primary screen, cell-based, HEK293 alpha2C/GIRK1/2 (AID 624;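 active means fluorescence slope after compound addition differing from the mean of all screened samples at 99.7% confidence, in either direction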;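 further: slope of fluorescence ratio to pre-addition baseline per second over 15 to 24 s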); conditions: thallium flux BTC fluorescence, at 10 µM, actives lie on both sides
# [7] = inhibitors of Sendai virus-induced IRF3 signaling, primary screen, TLR/RLR signaling modifier project, cell-based, Sendai virus stimulus, luciferase, 10K MLSCN set (AID 602276;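 active means inhibition at or above 50% at 10 µM; inactive means inhibition below 50%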;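 further: firefly luciferase from ISG56 promoter only with Renilla not read in this screen; 0% = Sendai virus plus DMSO and 100% = medium plus DMSO without virus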); conditions: HEK293 RL24 IRF3 luciferase reporter, at 10 µM, stronger effect = higher value
# [8] = inhibitors of poly I:C-induced TLR3 signaling, primary screen, cell-based, poly I:C stimulus, luciferase, 10K MLSCN set (AID 602277); conditions: HEK293-TLR3 RL24 IRF3 luciferase reporter, at 10 µM, stronger effect = higher value
# Sequence of Voltage-gated potassium channel subunit beta-2 (Rattus norvegicus) (P62483 whole entry, looked up): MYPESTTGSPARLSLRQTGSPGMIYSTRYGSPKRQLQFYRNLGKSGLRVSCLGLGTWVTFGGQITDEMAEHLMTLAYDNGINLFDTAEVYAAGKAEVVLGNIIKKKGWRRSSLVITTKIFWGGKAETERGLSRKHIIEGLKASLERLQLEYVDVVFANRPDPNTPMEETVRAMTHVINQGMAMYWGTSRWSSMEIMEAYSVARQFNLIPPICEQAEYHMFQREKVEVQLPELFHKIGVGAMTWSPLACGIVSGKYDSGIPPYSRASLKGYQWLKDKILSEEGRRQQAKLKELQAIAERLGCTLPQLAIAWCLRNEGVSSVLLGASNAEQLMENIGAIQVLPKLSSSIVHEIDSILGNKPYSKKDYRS
# Sequence of Alpha-2C adrenergic receptor (Homo sapiens) (P18825 whole entry, looked up): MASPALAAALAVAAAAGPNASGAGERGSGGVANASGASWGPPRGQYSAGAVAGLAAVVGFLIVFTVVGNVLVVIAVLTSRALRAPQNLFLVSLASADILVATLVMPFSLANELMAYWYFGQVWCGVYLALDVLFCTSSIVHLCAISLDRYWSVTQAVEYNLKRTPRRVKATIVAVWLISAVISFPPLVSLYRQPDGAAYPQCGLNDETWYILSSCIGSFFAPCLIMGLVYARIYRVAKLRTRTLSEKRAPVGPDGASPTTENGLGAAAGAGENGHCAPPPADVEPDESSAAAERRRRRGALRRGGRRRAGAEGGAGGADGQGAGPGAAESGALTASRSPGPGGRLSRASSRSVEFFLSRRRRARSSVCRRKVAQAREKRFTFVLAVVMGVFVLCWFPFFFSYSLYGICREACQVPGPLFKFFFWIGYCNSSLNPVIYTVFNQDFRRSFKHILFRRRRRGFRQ
Compound,cell count [1],inhibition [1],inhibition of aggregation [2],nuclei count [2],inhibition [3],nuclei count [3],fluorescence slope [4],NADPH fluorescence slope [5],slope [6],inhibition [7],inhibition [8]
O=C1c2ccccc2NC2CCCCCN12 (centres undefined),445,-2.1% (inactive),-11% (inactive),108%,13.9% (inactive),110%,-0.417 (inactive),2.2e-05 (inactive),0.0068 (inactive),-2.99% (inactive),4.91% (inactive)
N#Cc1c(/N=C/c2cccs2)sc2c1CCCCC2,636,-14.8% (inactive),-34.1% (inactive),127%,-14.2% (inactive),127%,-0.598 (inactive),-2.1e-05 (inactive),0.0029 (inactive),30.4% (inactive),-5.24% (inactive)
COc1ccccc1-n1c(-c2cccnc2)n[nH]c1=S,204,-4.8% (inactive),17.2% (inactive),77%,-123% (inactive),107%,-0.598 (inactive),-4.1e-06 (inactive),0.0043 (inactive),-0.823% (inactive),-12.6% (inactive)
O=C(COC(=O)c1cnccn1)c1ccc(OC(=O)c2ccccc2)cc1,214,-7.5% (inactive),21.7% (inactive),95.2%,-170% (inactive),132%,-0.359 (inactive),-6.1e-05 (inactive),0.00809 (inactive),18.9% (inactive),35.6% (inactive)
O=c1oc2ccccc2cc1NCc1ccccc1O,644,2.1% (inactive),-25% (inactive),115%,-19.5% (inactive),106%,-0.594 (inactive),-1.9e-05 (inactive),0.00653 (inactive),-15.8% (inactive),-21.8% (inactive)
COc1cc(C(=O)Nc2cc(C)ccn2)cc(OC)c1OC,298,-1.9% (inactive),4.3% (inactive),98.4%,-87% (inactive),113%,-0.472 (inactive),3.1e-06 (inactive),0.00568 (inactive),-4.57% (inactive),7.2% (inactive)
CCN(CC)C(=O)C1CCCc2c1[nH]c1ccc(Cl)cc21 (centres undefined),674,-18.9% (inactive),-0.9% (inactive),109%,-47.8% (inactive),104%,-0.539 (inactive),-3.5e-05 (inactive),0.00741 (inactive),-47.5% (inactive),-12.1% (inactive)
CC(=O)N1CCN(C(C)=O)C1c1ccccc1,464,6% (inactive),-9.6% (inactive),106%,-231% (inactive),133%,-0.376 (inactive),5.2e-06 (inactive),0.00709 (inactive),-22% (inactive),-25.1% (inactive)
CC(=O)Nc1ccc(OCC(O)Cn2nc(C)nc2C)cc1 (centres undefined),357,1.5% (inactive),-13.4% (inactive),95.7%,-160% (inactive),120%,-0.267 (inactive),-1.1e-05 (inactive),0.00761 (inactive),7.41% (inactive),23.2% (inactive)
CC(C)CN(C(=O)COC(=O)Cc1n[nH]c(=O)c2ccccc12)C1CCS(=O)(=O)C1 (centres undefined),399,1.7% (inactive),14.7% (inactive),96.8%,-65.6% (inactive),108%,-0.586 (inactive),-1.4e-05 (inactive),0.00565 (inactive),12% (inactive),34.3% (inactive)
CCCC(NC(=O)CNC(=O)C(C)(C)C)C(=O)O (centres undefined) (HELM PEPTIDE1{[CC(C)(C)C(=O)[*:2]].G.[CCCC(N[*:1])C(=O)O]}$$$$V2.0),678,0.5% (inactive),12.5% (inactive),104%,63.7% (inactive),97.4%,-0.499 (inactive),-1.3e-05 (inactive),0.00543 (inactive),14.8% (inactive),11.8% (inactive)
O=C(Nc1ccc2c(c1)OCO2)c1cc2ncc(Br)cn2n1,588,6.6% (inactive),-4.4% (inactive),107%,-73.8% (inactive),104%,-0.624 (inactive),1.6e-05 (inactive),0.00236 (inactive),5.44% (inactive),11.5% (inactive)
Cc1nc2sc(C(c3cccc(F)c3)N3CCCCC3)c(O)n2n1 (centres undefined),223,-2.8% (inactive),-5.5% (inactive),95.8%,-5.7% (inactive),120%,-0.538 (inactive),7.3e-06 (inactive),0.00555 (inactive),1.92% (inactive),19.2% (inactive)
O=S1(=O)CCC(NS(=O)(=O)/C=C/c2ccccc2)C1 (centres undefined),566,-1.6% (inactive),2% (inactive),119%,-1.4% (inactive),96.4%,-0.386 (inactive),-0.000106 (inactive),0.00742 (inactive),4.67% (inactive),14.6% (inactive)
Cc1cccc(-n2ncc3c(N4CCC5(CC4)OCCO5)ncnc32)c1,617,1.3% (inactive),-14.8% (inactive),97.6%,-15.1% (inactive),107%,-0.549 (inactive),-6.5e-05 (inactive),0.00695 (inactive),-34.4% (inactive),-101% (inactive)
Cc1ccc(O)c(-c2cc3ccccc3[nH]2)c1,616,-4.8% (inactive),20% (inactive),98.8%,-37.9% (inactive),109%,-0.46 (inactive),-3.3e-05 (inactive),0.00556 (inactive),-4.2% (inactive),-87.3% (inactive)
CCOc1ccc(N(CC)C(=O)COc2cc(=O)n(C)c3ccccc23)cc1,622,16.5% (inactive),-19.7% (inactive),101%,-47.3% (inactive),118%,-0.516 (inactive),7.5e-06 (inactive),0.0065 (inactive),12.4% (inactive),29.8% (inactive)
CCSC1=C(C#N)C(c2ccccc2OC)CC(=O)N1 (centres undefined),631,-1.9% (inactive),-4.5% (inactive),86.7%,-16.2% (inactive),106%,-0.436 (inactive),1.7e-05 (inactive),0.00579 (inactive),-0.399% (inactive),17.9% (inactive)
Cc1ccc(N2C(=O)c3ccccc3C2O)nc1 (centres undefined),627,0.8% (inactive),-27.7% (inactive),117%,-15.9% (inactive),117%,-0.587 (inactive),-2.2e-05 (inactive),0.00652 (inactive),48.3% (inactive),41.4% (inactive)
